# Rows were chosen to be rich in hits. Some 7.7% of all compounds tested hit in one or more screens of this group.
# FMDV antiviral = antivirals against foot and mouth disease virus | FMDV antiviral cell-based qHTS | Potency, µM (top dose mostly 57.9 µM), for inactives: top-dose activity change, negative = inhibition, usual class: inhibitors | 410,000 compounds, 1.2% hits | AID 1159524; calls by dose curve; tested in HEK293T cells; also: read-out not given here; potency is read from the fitted curve at half-maximal effect; nearly all actives have a fitted effect of over 45% in size
# FBPA Giardia inh = inhibitors of Giardia lamblia fructose-1,6-bisphosphate aldolase; 290,000 compounds, 0.71% hits; purified Giardia FBPA; AID 2451; Potency, µM (titrated, usually from 59.6 µM), inactives show at the top dose activity, negative = inhibition, usual class: inhibitors; A8B2U2; also: potency is read from the fitted curve at half-maximal effect; nearly all actives have a fitted effect of over 55% in size
# Target sequence (A8B2U2 whole entry, looked up): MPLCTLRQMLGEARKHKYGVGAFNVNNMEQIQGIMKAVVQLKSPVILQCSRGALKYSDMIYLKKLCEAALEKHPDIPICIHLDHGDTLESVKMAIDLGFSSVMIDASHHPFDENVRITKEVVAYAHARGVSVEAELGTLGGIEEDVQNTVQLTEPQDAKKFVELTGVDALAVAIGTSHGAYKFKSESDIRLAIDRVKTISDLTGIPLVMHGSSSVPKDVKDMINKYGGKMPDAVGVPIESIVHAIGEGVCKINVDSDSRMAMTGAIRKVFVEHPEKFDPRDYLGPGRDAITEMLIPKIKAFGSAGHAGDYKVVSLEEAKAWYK
#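 40 nM FBPA preincubated 10 min at RT with compound (up to 57.5 uM final), then substrate plus GAPDH/TPI/NAD/arsenate coupling and diaphorase/resazurin added. Fluorescence read after 20 min at RT, 525/598 nm.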
# Sm TGR inh = inhibitors of Schistosoma mansoni thioredoxin glutathione reductase. Q962Y6. purified TGR, DTNB reduction, TNB absorbance 405 nm. Potency, µM (titrated, usually from 114 µM), for inactives: top-dose activity change, negative = inhibition, hits mostly inhibitors. 360,000 compounds, 3% hits; also: potency is read from the fitted curve at half-maximal effect; nearly all actives have a fitted effect of over 60% in size
#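 TGR 20 nM + NADPH 100 uM (dispensed conc.), cpd preinc 15 min RT; start with NADPH (500 uM addition) then DTNB (15 mM addition). Kinetic TNB absorbance, 405 nm filter. Four-parameter Hill fit across titration.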
# TbPYK inhibitor = T. brucei pyruvate kinase inhibition | Q57TT1 | TbPYK enzyme, Kinase-Glo Plus ATP luminescence, 45 min | Potency, µM (highest dose often 76.8 µM), for the others: at the top dose activity, negative = inhibition, actives largely listed as inhibitors | 410,000 compounds, 0.12% hits | AID 624173; also: potency is read from the fitted curve at half-maximal effect; nearly all actives have a fitted effect of over 50% in size
#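 In this concentration-response screen, enzyme-free wells defined baseline while DMSO plates tracked drift. Each reaction combined TbPYK, substrate, compound and 130 uM ADP for 45 min at room temperature. Kinase-Glo Plus luminescence gave the signal.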
# RE007 growth inh = less growth of the S. pombe RE007 Vpr strain; Potency, µM (doses to about 92.2 µM), inactives show at the top dose activity change, negative = less growth, actives largely listed as inhibitors; 360,000 compounds, 0.21% hits; S. pombe RE007 Vpr strain, BacTiter-Glo ATP luminescence, 24 h; active = well fitted falling curve with a large enough effect; inconclusive = small, poorly fitted or top-dose-only effect; inactive = no such curve, though single readings can be large or run the other way; also: potency is read from the fitted curve at half-maximal effect; nearly all actives have a fitted effect of over 50% in size
#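 Fission yeast strain RE007, carrying one chromosomally integrated HIV-1 vpr copy, was seeded at OD 0.01 in PMG+AL medium with 23 nL pinned compound. After 24 h at 30 °C and 99% humidity, viability was read by BacTiter-Glo luminescence.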
# HCMV inh = human cytomegalovirus inhibition; AID 1259415; HFF cells, HCMV-luciferase reporter, 72 h; hits give low values; activity change, negative = inhibition, % at 57.5 µM; 410,000 compounds, 4.5% hits; in the data active = activity change below about -60%; inconclusive = no clear call, values can overlap the other calls; inactive = above about -39%
#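 After 16 h attachment at 37C, HFF cells received test compound and HCMV-luciferase (1 PFU/cell); reporter luminescence read 72 h later, data normalized against buffer-only and known inhibitor Salinomycin.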
# Starred values were filed as active, the others as inactive; ? = inconclusive; . = not tested or not shown; [ ] = another dose, or the depositor's remark. Unless noted, calls follow the shape of the dose curve; as a rule, active = well fitted curve in the direction sought with a large enough effect; inconclusive = small, poorly fitted or top-dose-only effect, or another doubt; inactive = no such curve, though single readings can be large; an effect the other way counts as inactive or inconclusive. % is scaled to controls: 0 for no effect and ±100 for the full control effect.
SMILES,FMDV antiviral,FBPA Giardia inh,Sm TGR inh,TbPYK inhibitor,RE007 growth inh,HCMV inh
CCCCNC(=O)CCn1c(=O)c2ccccc2n(Cc2cccc(Cl)c2)c1=O,-3%,.,7%,-6%,.,-1
CCc1ccccc1-n1nnc(-c2nc(-c3ccccc3F)no2)c1C,16%,.,2%,0%,.,47
Oc1ccc(/C=N/n2c(-c3ccccc3)n[nH]c2=S)cc1Br,12%,-15%,-23%,1%,0%,-16
Cc1cc(=O)n(CC(=O)N2CCN(c3ccc(F)cc3)CC2)c2c1c(C)nn2C,28µM*,.,1%,2%,.,-30
CCN1CCc2nc(SCC(=O)Nc3ccc(OC)cc3)c(C#N)cc2C1,-26%,-30%,-15%,6%,12%,17
COC(=O)N1[C@H](C)C=C[C@]1(Cc1ccccc1)C(=O)OC,-2%,1%,.,0%,-1%,-2
COc1ccc(NC(=S)NC2CCCCC2)cn1,68%,-6%,-14%,0%,17%,-87*
COc1ccc2c(c1)OC(C)CN(CCNC(=O)c1cccc(N3CCNC3=O)c1)C2 (centres undefined),4%,.,.,.,.,.
CC(C)(C)C1=C(C#N)C(c2cc3c(cc2Br)OCO3)C(C#N)=C(N)O1 (centres undefined),-16%,-22%,2.8µM*,-2%,-6%,-13
COCCn1nnnc1C(c1cc2cccc(C)c2[nH]c1=O)N1CCN(c2ccccc2F)CC1 (centres undefined),-8%,-18%,14µM*,-25%,-17%,119
CCN1CCN(Cc2c(O)ccc3c2O/C(=C\c2ccccc2)C3=O)CC1,-1%,-16%,45µM*,3%,-25%,21
CCCCNC(=O)CCCCCn1c(=O)[nH]c2ccccc2c1=O,11%,.,30%,8%[15.4 µM],.,0
CCN=c1scc(C)n1/N=C/c1ccc(O)c(O)c1O,3%,?,20µM*,?,-27%,-2
O=[N+]([O-])c1ccc(COc2cccc(CO)c2)cc1,.,.,.,.,.,51
Cn1c(SCC(=O)c2cc3ccccc3o2)nnc1-c1ccccc1,17%,0%,?,?,3%,-60*
CCOCc1cc(CN2CCN(c3ccccc3OC)CC2)c(O)c2ncccc12,0%,.,?,-3%,.,-98*
Cc1ccc2[nH]cc(CCNC(=O)/C=C/c3ccco3)c2c1,-20%,-3%,28µM*,-2%,-9%,2
NCCC[C@@H](CC(=O)N[C@@H]1CCNC[C@H]1C(=O)N[C@H](CC(=O)N[C@@H](CCC(=O)O)CC(=O)O)Cc1ccccc1)NC(=O)C[C@H](Cc1c[nH]c2ccccc12)NC(=O)[C@@H]1CCCC[C@H]1N,.,-22%,.,.,.,.
Cc1ccc(NC(=O)COC(=O)c2ccccc2-c2nc3ccccc3s2)c(C)c1,-24%,-5%,-4%,-2%,0%,-68*
C/C(=N\NC(=O)c1ccc(Cl)c(Cl)c1)c1ccc(Br)s1,-12%,3%,4%,3%,2%,-83*
Cc1c(C(=O)NCc2ccc(Cl)cc2)sc2nc3n(c(=O)c12)CCC3,-2%,.,-6%,-6%,.,-5
N#Cc1ccc(NC(=O)c2ccc3c(c2)nnn3C2CCCC2)cc1,-15%,.,4.5µM*,-3%,.,-9
COc1ccc(C(=O)NC(=S)Nc2ccc(N3CCCC3)cc2)cc1,-24%,3%,-3%,0%,-20%,?
Cc1cc(Nc2cccc(C(F)(F)F)c2)nc2ccc(NC(=O)c3cccc(Cl)c3)cc12,?,.,0%,3%,.,-104*
CC(=O)Oc1ccc(C(=O)[C@H]2[C@H]3C(=O)N(c4ccc(C)cc4)C(=O)[C@H]3[C@@H]3C=CC=NN32)cc1,0%,?,?,-11%,11%,144
SMILES,FMDV antiviral,FBPA Giardia inh,Sm TGR inh,TbPYK inhibitor,RE007 growth inh,HCMV inh
O=C(c1cc(-c2ccc(O)cc2)on1)N1CCN(c2ccccc2)CC1,?,-2%,1%,7%,7%,-30
Clc1ccc(CSc2ccc(-c3ccco3)nn2)cc1,53%,0%,28µM*,-4%,-8%,30
CCC(CO)Oc1cc(NCc2cccc(C)c2)c2ncn(C(C)C)c2c1 (centres undefined),-12%,.,.,-9%,-13%,-76*
COc1cc(OC)c(NC(=O)/C=C/C(=O)O)cc1Cl,-6%,-28%,50µM*,-3%,-4%,18
Cc1cc(-c2cc(F)cc3c2OC(CNC(=O)[C@@H]2CCC(=O)N2)C3)ccc1F (some centres undefined),0%,.,.,.,.,.
Cc1cnc([N+](=O)[O-])n1CCOC(=O)NC(=O)c1ccccc1Cl,6%,3%,-3%,0%,-2%,-66*
CCc1cccc(NC(=O)CC2Oc3ccc(C)cc3NC2=O)c1 (centres undefined),5%,.,1%,2%,.,29
O=C(CCNc1cccc(F)c1)c1cccc([N+](=O)[O-])c1,12%,-1%,0.28µM*,-5%,?,77
Cc1cc(C)c(-c2cc([C@H](C)O/N=C3/[C@H]4OC4[C@@H](O)[C@H]4[C@H]3CCn3c(=O)n(-c5ccccc5)c(=O)n34)on2)c(C)c1 (some centres undefined),.,-5%[12.9 µM],.,.,.,.
O=C1c2cccc([N+](=O)[O-])c2C(=O)N1CCO,-12%,6%,0%,12%,-6%,11
Cc1cc(OC(=O)c2ccco2)c2c3c(c(=O)oc2c1)CCCC3,?,5%,7%,1%,11%,-67*
Cc1cc(C)cc(Nc2ncc3c(n2)CC(c2ccco2)CC3=O)c1 (centres undefined),-12%,-4%,50µM*,1%,-4%,1
CO/C=C\C=C/c1nnn(-c2ccc(Cl)cc2)n1,6%,-6%,8.9µM*,-7%,?,-64*
O=C(CC1SC(=Nc2ccccc2)N(CCO)C1=O)Nc1ccccc1 (centres undefined),4%,23%,8%,4%,2%,-28
CCc1cccc(NC(=O)CNS(=O)(=O)c2ccc3nc(C)sc3c2)c1,2%,.,1%,-8%,.,9
CSc1ccccc1C(=O)NCC1Cc2cccc(-c3ncccc3C)c2O1 (centres undefined),-5%,.,.,.,.,.
Cc1ccc(-c2cc(C(=O)Nc3cc(C)ccc3C)[nH]n2)c(O)c1,14%,0%,-3%,10%,28%,-14
Cc1ccc(NS(=O)(=O)c2cccc3cccnc23)cc1Cl,73%,-9%,-23%,-11%,6%,-94*
CC(C)CNc1ncnc2c1ncn2[C@H]1CN(Cc2ccc(-c3ccccc3)cc2)C[C@@H](CO)O1,?,.,.,-7%,-23%,-73*
O=P(c1ccccc1)(c1ccccc1)c1nc(-c2ccc(Cl)cc2)oc1N1CCOCC1,-24%,0%,0%,-12%,22%,-88*

# Bioassay records from PubChem.
